D1 antag = human D1 dopamine receptor antagonism. AID 504652. 3.2% of 360,000 active. HEK293 TREx D1 cells, calcium flux, dopamine EC80; hits give low values. activity change, negative = inhibition, % at 10 µM; in the data active = activity change below about -30%
Target sequence (P21728 whole entry, looked up): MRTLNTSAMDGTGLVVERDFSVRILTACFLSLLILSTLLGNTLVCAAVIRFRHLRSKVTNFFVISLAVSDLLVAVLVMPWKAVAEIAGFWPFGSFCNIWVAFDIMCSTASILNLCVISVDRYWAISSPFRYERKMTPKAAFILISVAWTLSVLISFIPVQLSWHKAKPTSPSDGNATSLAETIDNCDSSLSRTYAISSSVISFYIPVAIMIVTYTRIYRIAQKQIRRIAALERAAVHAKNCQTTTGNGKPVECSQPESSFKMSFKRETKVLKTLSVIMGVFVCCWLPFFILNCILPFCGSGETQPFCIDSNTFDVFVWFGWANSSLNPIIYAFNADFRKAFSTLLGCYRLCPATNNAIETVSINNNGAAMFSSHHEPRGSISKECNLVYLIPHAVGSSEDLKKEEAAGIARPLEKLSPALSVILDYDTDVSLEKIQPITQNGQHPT
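Calcium flux readout: force-coupled, inducible Hek293 Trex D1 line, cells induced overnight at 30 C with tetracycline, dye-loaded 30–90 min at RT. Antagonism scored against EC80 dopamine challenge given 180 s after compound.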
D1 agonist = activates the human D1 dopamine receptor; P21728; HEK293 T-REx D1 cells, calcium flux, agonist mode; activation, % at 2 µM; 1% of 360,000 active
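Tetracycline-induced HEK293 TREx D1 cells, force-coupled to calcium signalling, were dye-loaded with a no-wash calcium kit. Compound was pin-added after a 10 s baseline. Fluorescence was read kinetically at 1 cycle/s for 180 s, with calcium rises flagged as agonism.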
LDHA inh = LDHA (human) enzyme inhibition; P00338; purified LDHA, NADH/diaphorase-resazurin fluorescence; hits give low values; activity change, % (values are at about 110 or 230 µM); 0.15% of 480,000 active; AID 1347041; in the data active = activity change below about -30%
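Human LDH5 (2 nM) was incubated with 0.06 mM NADH and 0.2 mM pyruvate for 5 min at room temperature in Tris pH 7.4. Remaining NADH was coupled through diaphorase/resazurin, and resorufin fluorescence was read at 0 and 20 min.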
TRHR agonist = TRH receptor (human) agonism | activation, % at 2 µM | 0.18% of 360,000 active | AID 493084 | P34981 | TRHR cells, calcium flux fluo-8, FDSS agonist mode
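Fluo-8-loaded TRHR cells; 10 s baseline, compound added, kinetic Ca2+ fluorescence read 1/s, agonist mode.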
TRHR enhancer = allosteric enhancers of human TRH receptor | TRHR cells, fluo-8 calcium fluorescence, EC20 TRH enhancement | enhancement, % at 2 µM | 0.66% of 360,000 active; in the data active = enhancement above about 30%
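Enhancer read-out: after compound pinning and an initial kinetic agonist-mode read, an EC20 of TRH (10 nM final) was injected and fluo-8 calcium signal (Ex 480/Em 530) followed at 1 s/cycle for 100 cycles in TRHR-expressing cells.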
D1 PAM = potentiators of human D1 dopamine receptor. P21728. HEK293 TREx D1 cells, calcium flux, dopamine EC20 potentiation. potentiation, % at 10 µM. 0.036% of 360,000 active; in the data active = potentiation above about 30%
Numbers stand for hits; . = inactive; / = not tested or not shown; ! = not active in a repeat. Hits are enriched below; roughly 3.6% of the tested compounds scored in any of these assays. Rule as the data show it, unless noted: active = activation above about 30%; inactive = the rest.

SMILES	D1 antag	D1 agonist	LDHA inh	TRHR agonist	TRHR enhancer	D1 PAM
CC(C)C(NC(=O)C(c1ccccc1)C1CCCC1)c1ccccc1 (stereo not drawn)	/	/	.	/	/	/
Cc1ccc(CN(C)C(=O)c2sc3nc(C(C)(C)C)nc(C)c3c2C)o1	/	/	.	/	/	/
COc1cccc(-c2n[nH]c(=O)c3c2C(c2cccc(F)c2)n2nnnc2N3)c1 (stereo not drawn)	/	/	.	/	/	/
Cc1oc2cc(OCC(=O)NCCCOC(C)C)ccc2c(=O)c1-c1ccc(Cl)cc1	/	/	.	/	/	/
O=C(CSc1nnc2ccc(-c3ccncc3)nn12)NC1CCCCC1	/	/	.	/	/	/
C=CCNc1nc(-c2c(C(=O)OC)c(C)n(C3CC3)c2C)cs1	/	/	.	/	/	/
CCOc1ccccc1N1CCN(C(=O)Nc2ccc(Cl)c(Cl)c2)CC1	-36	.	/	.	.	.
C=CCOC(=O)C1=C(C)NC(SCC(=O)Nc2nccs2)=C(C#N)C1c1cccs1 (stereo not drawn)	-75	.	.	.	.	.
COc1ccc(-n2c(C)cc(/C=C3\SC(=O)NC3=O)c2C)cc1	.	.	.	.	.	.
COC(=O)c1ccc(NC(=O)C[n+]2ccccc2)cc1	.	.	.	.	.	.
N#CC1=C(N)Oc2c(c(=O)[nH]c3ccccc23)C1c1ccc(F)cc1 (stereo not drawn)	/	/	.	/	/	/
Cc1ccc(S(=O)(=O)Nc2c(C)n(C)n(-c3ccccc3)c2=O)cc1C(=O)NCc1ccccn1	-34	.	.	.	.	.
CCOc1ccc(S(=O)(=O)Nc2ccc3c(c2)N(C(C)=O)CCC3)cc1	-32	.	.	.	.	.
Cc1ccc(NC(=O)CCCN2C(=O)C(c3ccccc3)Oc3cccnc32)c(C)c1 (stereo not drawn)	/	/	.	/	/	/
COc1cccc(NC(=O)Nc2nc(SC)ns2)c1	.	.	.	.	.	.
Cc1[nH]c2ccccc2c1C(=O)C(=O)N(C)C1CCCCC1	-53	.	.	.	.	.
CCC(C)NC(=O)[C@@H](NC(=O)N1CCn2c1nc1ccccc12)C(C)C (stereo partly drawn)	/	/	.	/	/	/
CC1=NN2C(=N)/C(=C\c3cc(C)n(-c4ccccc4)c3C)C(=O)N=C2S1	.	.	.	.	.	.
Cc1ccc2oc3c(c(=O)c2c1)C1(C(=O)N(C)c2ccccc21)N(CCCO)C3=O (stereo not drawn)	.	.	.	.	35.5	.
S=c1[nH]nc(-c2ccc3ccccc3n2)n1-c1cc(Cl)cc(Cl)c1	.	41.4	.	.	.	.
Cc1ccc(C(=O)COC(=O)CCN2C(=O)C3C4CCC(C4)C3C2=O)cc1[N+](=O)[O-] (stereo not drawn)	-41.6	.	.	.	.	.
CN1CCC(N(C)S(=O)(=O)c2ccc(NC(=O)COc3ccc(Cl)cc3)cc2)CC1	.	48	.	.	.	.
CCOc1ccc(C(=O)Nc2ccc(N3CCCC3)nc2)cc1OC	/	/	.	/	/	/
Cc1ccc(C(=O)NC2CC2)cc1NC(=O)CC1C=CCC1 (stereo not drawn)	/	/	.	/	/	/
CCOc1ccc(NC(=O)c2cc3cc(C)ccc3n2C)cc1	-56	.	.	.	.	.
SMILES	D1 antag	D1 agonist	LDHA inh	TRHR agonist	TRHR enhancer	D1 PAM
CN(C)c1nc(N(C)C)n(C(=O)c2ccc(F)cc2)n1	-33	.	.	.	.	.
O=S(=O)(c1cccc(-c2cn3ccccc3n2)c1)N1CCCCC1	-47	.	.	.	.	.
O=C(Nc1ccc(OC(F)(F)F)cc1)Nc1cccc([N+](=O)[O-])c1	-47	30	.	.	.	.
Cc1ccc(NC2=NC3(CCCCC3)N=C(N)N2)c(C)c1	-66	.	.	.	.	.
N#Cc1cnn2ccc(-c3ccc4c(c3)CCC4)nc12	-31	.	.	.	.	.
Cc1oc(-c2nc(C#N)c(NCc3ccc(F)cc3)o2)cc1S(=O)(=O)N(C)C	/	/	.	/	/	/
C#CCOCCOCCOCCNc1nc(N2CCN(C(=O)CCCCCCCCCCNC(=O)[C@H]([C@@H](C)CC)n3cc(CCCCCN)nn3)CC2)nc(N2CCN(C(=O)CCCCCCCCCCNC(=O)[C@@H]([C@H](C)O)n3cc(C)nn3)CC2)n1	.	156	.	.	.	55
CCCn1cnc2c(sc3nc4c(cc32)CSC(C)(C)C4)c1=O	-41	.	.	.	.	.
CSC(=S)NN=C1CCCCC1	/	/	.	/	/	/
CC1=NN(c2ccccc2)C(=O)C1	.	.	.	.	.	.
CCN(CCNS(=O)(=O)c1ccc2c(c1)oc(=O)n2C)c1ccccc1	-31	.	.	.	.	.
O=C(CCc1nc2ccccc2c(=O)[nH]1)NCc1ccccn1	-30	.	.	.	.	.
Cc1ccc(S(=O)(=O)NC(=O)Nc2cccc([N+](=O)[O-])c2)cc1	.	.	.	.	.	.
CS(=O)(=O)Oc1ccc2c(c1)O/C(=C\c1ccncc1)C2=O	/	/	.	/	/	/
COc1ccc(C2CCCN2Cc2cc(=O)oc3cc(C)ccc23)cc1 (stereo not drawn)	/	/	.	/	/	/
Cc1ccc(NC(=O)c2ccc(-c3cccc(Cl)c3C)o2)cc1	.	.	.	.	35.9	.
Cc1ccc(C)n1C1CCS(=O)(=O)C1 (stereo not drawn)	.	.	.	.	.	.
CCn1c(=O)c2ccccc2n(Cc2cccc([N+](=O)[O-])c2)c1=O	.	.	-35	.	.	.
CSCCC(NC(=O)c1ccc(C#CC(C)(C)O)cc1)C(=O)O (stereo not drawn)	/	/	.	/	/	/
CC1CCN(CCCCOc2ccc(C(C)(C)C)cc2)CC1	.	40.6	.	.	.	.
CC(C(=O)N(C)Cc1ccccc1)N1CCN(C/C=C/c2ccccc2)CC1 (stereo not drawn)	.	.	-31.3	.	.	.
O=C(NCc1ccco1)c1ccc2c(c1)C(=O)c1ccccc1-2	-31	.	.	.	.	.
Cc1ccc(CC(=O)Nc2cc([N+](=O)[O-])ccc2F)cc1	.	.	.	.	.	.
CCOC(=O)C(Cc1ccccc1)C(=O)Nc1cccc(C)c1 (stereo not drawn)	.	.	.	.	31.1	.
CC1CN(C(=S)Nc2ccccc2C(F)(F)F)CC(C)O1 (stereo not drawn)	-34	.	.	.	.	.
SMILES	D1 antag	D1 agonist	LDHA inh	TRHR agonist	TRHR enhancer	D1 PAM
CC1(C)CC(=O)c2sc(NS(=O)(=O)c3ccccc3)nc2C1	-37.5	.	.	.	.	.
CCOC(=O)C1=C(C)NC(=O)CC1c1ccccc1 (stereo not drawn)	.	.	.	.	40	.
CCCCCCNc1nc2c(c(=O)n(C)c(=O)n2C)n1Cc1cccc(Cl)c1	/	/	.	/	/	/
CCC1CN(C(=O)NCc2ccc(F)cc2)c2ccccc2O1 (stereo not drawn)	-56!	.	.	.	.	.
O=C(O)CN(CC(=O)O)C1CCCCC1N(CC(=O)O)CC(=O)O (stereo not drawn)	/	/	.	/	/	/
N#Cc1cccc(NC(=O)COC(=O)Cn2nc(-c3ccccc3)oc2=O)c1	-85	.	.	.	.	/
O=C(COC(=O)c1sc2ccccc2c1Cl)NCC1CCCO1 (stereo not drawn)	/	/	.	/	/	/

High-throughput results deposited in PubChem by National Center for Advancing Translational Sciences (NCATS).
